This is one part of a sample in which hits are shown more often than they occur.
ERK EGF block: inhibitors of EGF-stimulated ERK signaling pathway; Potency, µM (doses to about 11.5 µM), for inactives: at the highest dose activity change, negative = inhibition, hits mostly inhibitors; 0.41% of 130,000 active; HEK293-V1b, EGF-stimulated phospho-ERK AlphaScreen; active = well fitted inhibition curve with a large enough effect;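 note: plate controls were stimulated vehicle wells for no effect and unstimulated vehicle basal for full effect; nearly all actives have a fitted effect of over 55% in size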
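Cell line HEK293 (stable V1b), low serum overnight. Pretreatment: compound 30 min, 37C. EGF 25 nM, 5 min. Detection: SureFire AlphaScreen, 5 h RT. AC50 via standard Hill equation.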
Active calls of the source: *; [ ] = another dose, or the depositor's remark. Potency is the fitted concentration of half-maximal effect.

How did Nc1nc2n(n1)C(c1ccco1)CC(c1ccccc1)N2 (stereo unspecified) do in these assays?
ERK EGF block: 6.0%

What do the screens show for `CC(C)[C@H](NC(=O)c1ccccc1)C(=O)OCc1nc2scc(-c3ccccc3)c2c(=O)[nH]1`?
ERK EGF block: 35.5µM*

How did Cc1ccc(SC[C@H](c2ccccc2)N2CCN(CC(C)C)CCC2=O)cc1 do in these assays?
ERK EGF block: 31.6µM*

What do the screens show for `COc1ccc(Nc2c(C)cccc2C)cc1`?
ERK EGF block: 4.7%

What do the screens show for `COc1cccc2c1C(=O)c1c(O)c3c(c(O)c1C2=O)C[C@](O)(C(C)=O)C[C@H]3O[C@@H]1C[C@H](N)[C@H](O)[C@H](C)O1`?
ERK EGF block: -0.6%[25.7 µM]

How did CCOc1ccc(N2CC(C(=O)Nc3ccccn3)CC2=O)cc1 (stereo unspecified) do in these assays?
ERK EGF block: 6.7%

What do the screens show for `CC(/C=C/c1ccccc1)=N/NC(=O)C(O)c1ccccc1` (stereo unspecified)?
ERK EGF block: 5.6%

Results for CCOc1ncnc2c1[nH]c1ccccc12 ?
ERK EGF block: -9.1%[57.5 µM]

What do the screens show for `CCN(C(=O)COC(=O)c1cc(-c2ccccc2)nc2c1c(C)nn2-c1ccccc1)C1CCS(=O)(=O)C1` (stereo unspecified)?
ERK EGF block: -2.8%

What do the screens show for `CCOC(=O)c1ccc(NC(=O)Cn2ncc(Cl)c(Cl)c2=O)cc1`?
ERK EGF block: 4.5%

What do the screens show for `O=C1NN(c2ccccc2)C(=O)/C1=C/c1ccc(Sc2ccc(Cl)cc2)o1`?
ERK EGF block: 28.2µM*

How did COc1cccc(C(=O)NCC(=O)NNc2ncnc(N)c2[N+](=O)[O-])c1 do in these assays?
ERK EGF block: 1.9%

Results for O=C(/C=C/c1ccncc1)c1cc(Cl)ccc1O ?
ERK EGF block: 9.5%[57.5 µM]

How did CCN1/C(=C\C(=S)Nc2ccccc2)Sc2ccccc21 do in these assays?
ERK EGF block: 4.9%

How did COc1ccc(-c2coc3cc(O)cc(O)c3c2=O)cc1OC do in these assays?
ERK EGF block: 8.5%[57.5 µM]

How did Cc1nc(C)c(/C(O)=C\c2nc3ccc([N+](=O)[O-])cc3oc2=O)o1 do in these assays?
ERK EGF block: -2.6%[57.5 µM]

Results for O=C(CSc1nc(-c2ccccc2)nc2ccc(F)cc12)Nc1cccc(C(=O)O)c1 ?
ERK EGF block: -4.4%[57.5 µM]

What do the screens show for `COC(=O)c1ccc(C(=O)OC)c(NC(=S)N2CCN(c3ccccc3F)CC2)c1`?
ERK EGF block: -5.5%

What do the screens show for `Nc1ncnc(Nc2cccc(F)c2)n1`?
ERK EGF block: -5.0%[57.5 µM]

Results for O=C1C(Cl)=C(N2CCC(C(=O)O)CC2)C(=O)c2ccccc21 ?
ERK EGF block: -10.4%[57.5 µM]

How did Cc1nn(-c2ccccc2)c(N)c1C1(O)C(=O)N(C)c2ccccc21 (stereo unspecified) do in these assays?
ERK EGF block: 7.1%

Results for CC1CCN(C2=C(NS(=O)(=O)c3ccccc3)C(=O)c3ccccc3C2=O)CC1 ?
ERK EGF block: 17.8µM*

Results for CCn1nc(C(=O)OCC(=O)N2CC(=O)Nc3ccccc32)c2ccccc2c1=O ?
ERK EGF block: 7.5%

Results for CC(C)=C1C(=O)C(c2ccccc2)=C2CN3C(=O)N(CCc4ccccc4)C(=O)[C@]3(Cc3ccccc3)[C@H]21 ?
ERK EGF block: 4.2%

Results for O=C(c1cc([N+](=O)[O-])cc([N+](=O)[O-])c1)N(c1ccccn1)c1ccccn1 ?
ERK EGF block: -2.1%

What do the screens show for `CCOC(=O)C1CCN(S(=O)(=O)c2ccc(C(C)(C)C)cc2)CC1`?
ERK EGF block: 0.2%

How did CSc1ncccc1C(=O)NC(C)C1CC2CCC1C2 (stereo unspecified) do in these assays?
ERK EGF block: 1.6%

Results for CC1(C)CC(N(Cc2ccc(F)cc2)C(=O)c2ccc(F)cc2)CCO1 (stereo unspecified) ?
ERK EGF block: -2.5%[57.5 µM]

Results for c1ccc(-c2nnsc2-c2nc3ccccc3[nH]2)cc1 ?
ERK EGF block: 3.1%

What do the screens show for `O=[N+]([O-])c1ccc(Sc2cccc[n+]2[O-])c2nonc12`?
ERK EGF block: 25.1µM*

What do the screens show for `Cc1ccc(N=Nc2ccc(O)c3ncccc23)cc1C`?
ERK EGF block: -6.1%

Results for CN=c1scc(-c2ccc(OC)cc2)n1/N=C(\C)c1cccnc1 ?
ERK EGF block: 22.4µM*

Results for COc1ccccc1NS(=O)(=O)c1cccc(C(=O)N/N=C/c2c(C)nn(-c3ccccc3)c2N2CCCC2)c1 ?
ERK EGF block: 4.9%

How did CCN(CC)c1ccc(NC2CC(=O)N(CCc3ccc(OC)cc3)C2=O)cc1 (stereo unspecified) do in these assays?
ERK EGF block: 35.5µM*

What do the screens show for `CCOc1ccc2[nH]c3c(N4CCc5ccccc5C4)ncnc3c2c1`?
ERK EGF block: 31.6µM*

Results for C#Cc1cccc(NC(=O)CSc2nnc(-c3ccc(C(F)(F)F)cn3)o2)c1 ?
ERK EGF block: 0.9%[57.5 µM]

Results for C(=N\N1CCN(Cc2ccccc2)CC1)/c1cccnc1 ?
ERK EGF block: 3.7%

Results for CC(C)(C)c1nc(C(C)(C)C)c(Br)c(=O)[nH]1 ?
ERK EGF block: 0.5%

What do the screens show for `O=C1CC(c2ccco2)CC(O)=C1C=NCCN1CCN(C(=S)Nc2ccccc2)CC1` (stereo unspecified)?
ERK EGF block: 3.3%[57.5 µM]

Results for COc1cc2ncnc(NCc3ccccc3Cl)c2cc1OC ?
ERK EGF block: 1.26µM*

How did Cn1c(-c2cc3ccccc3oc2=O)nc2ccccc21 do in these assays?
ERK EGF block: 7.9%[57.5 µM]

Results for CCN1C(=C(C#N)C#N)C=Cc2cc(C)ccc21 ?
ERK EGF block: -5.1%

Results for COc1ccc(/C=C/C(=O)NC(=S)N2CCN(c3ccccn3)CC2)cc1OC ?
ERK EGF block: -2.7%

How did O=C(NCC1CCCO1)/C(=C\c1cccs1)NC(=O)c1ccccc1 (stereo unspecified) do in these assays?
ERK EGF block: 6.0%

How did CC(C)[C@@H]1NC(=O)c2cc([N+](=O)[O-])cc(I)c2OCC[C@@H](C(N)=O)NC(=O)[C@H](CCC(=O)O)NC1=O do in these assays?
ERK EGF block: -5.1%

What do the screens show for `CN(C)c1ccc(C(c2ccc(N(C)C)cc2)c2ccc([N+](=O)[O-])cc2)cc1`?
ERK EGF block: 14.1µM*

Results for Cc1ccccc1OCC(=O)NNC(=O)Nc1ccccc1 ?
ERK EGF block: 1.5%

Results for COc1cc(N2CCCC2)c(OC)cc1/C=C1/NC(=S)NC1=O ?
ERK EGF block: -7.1%

What do the screens show for `CC(=O)c1ccc(NC(=O)NCc2ccc(F)cc2)cc1`?
ERK EGF block: -2.8%

Results for COc1ccc(/C(=C/Nc2cccc(Br)c2)C(C)=O)cc1OC ?
ERK EGF block: 1.9%

What do the screens show for `O=C(O)c1cccc(Nc2cc(Cl)c3nonc3c2[N+](=O)[O-])c1`?
ERK EGF block: 0.1%

Results for C[C@@H]1NC(=O)[C@H](CCC(N)=O)NC(=O)c2cc([N+](=O)[O-])cc(I)c2NCCC[C@@H](C(N)=O)NC1=O ?
ERK EGF block: 8.7%

How did Cc1cccc2cc(/C=N/NC(=O)[C@H]3C[C@@H]3c3ccccc3)c(Cl)nc12 do in these assays?
ERK EGF block: -10.0%[57.5 µM]

Results for OC(COc1ccc(CNCCc2ccc(C(F)(F)F)cc2)cc1)CN1CCCCC1 (stereo unspecified) ?
ERK EGF block: -2.6%

How did Cc1noc(C)c1-c1ccc2ncnc(NCc3ccccc3)c2c1 do in these assays?
ERK EGF block: 23.9%

Results for O=[N+]([O-])c1cnc(Sc2ccncn2)s1 ?
ERK EGF block: 14.1µM*

Results for Cc1ccc(-c2csc(N/N=C/c3ccco3)n2)c(C)c1 ?
ERK EGF block: 6.5%

What do the screens show for `CC(C)(C)C(=O)NC(=S)NNC(=O)c1sc2ccccc2c1Cl`?
ERK EGF block: 12.6µM*

Results for COc1cc(/C=N/NC(=S)NCC2CCCO2)cc(OC)c1OC (stereo unspecified) ?
ERK EGF block: -7.0%[57.5 µM]

How did O=S(=O)(Nc1cccc(-c2nc3cccnc3s2)c1)c1ccc2c(c1)CCCC2 do in these assays?
ERK EGF block: -9.6%

Results for COc1ccccc1NC1=C(N2CCCCC2)C(=O)c2ccccc2C1=O ?
ERK EGF block: 25.1µM*

Bioassay records as filed in PubChem BioAssay.
